# SKKanGAS inh – SKKanGAS growth inhibition | S. pyogenes SKKanGAS, kanamycin growth, BacTiter-Glo, 6 h | inhibition, % at 7.5 µM | hit rate 1.3% among 300,000;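 active means mean replicate score, as percent of positive control median, at least 50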;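 further: strain carries kanamycin resistance gene driven by streptokinase promoter and grows in 40 µg/ml kanamycin; loss of luminescence reflects streptokinase promoter inhibition or plain growth inhibition; 0% = median of DMSO wells and 100% = positive control at its reference dose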
# tim23-1 inh – growth inhibitors of tim23-1 mutant yeast | S. cerevisiae tim23-1 growth, BacTiter-Glo luminescence, 24 h | inhibition, % at 20 µM | hit rate 1.3% among 330,000 | AID 463212;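 active means growth inhibition of the mutant yeast at or above 50%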;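 further: temperature-sensitive mutant grown at 25 °C; plate controls were DMSO-treated mutant yeast for no effect and medium wells lacking yeast for full effect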
# NLRP3 yeast inh – blocks the NALP3 inflammasome reconstituted in yeast | Yeast reconstituted NLRP3/ASC/caspase-1, beta-gal luminescence, 24 h | inhibition, % at 10 µM | hit rate 0.39% among 330,000 | AID 2825;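 active means inhibition of 50% or more; inactive means inhibition below 50%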;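 further: plate controls were induced DMSO wells for no effect and uninduced yeast grown without galactose for full effect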
# PfHsp90 set2 – inhibits growth of yeast expressing Plasmodium falciparum Hsp90; S. cerevisiae expressing PfHsp90, BacTiter-Glo ATP, 48 h; yeast lacking PDR1 and PDR3 efflux regulators; inhibition, % at 9.4 µM; hit rate 0.32% among 310,000; AID 504621;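 active means every replicate shows inhibition above about 80%, whatever the replicate mean, limit read from the data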;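 further: 0% = DMSO neutral controls and 100% = 20 µM radicicol positive controls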
# TIM10 inh – inhibits growth of TIM10 yeast strain. hit rate 1.4% among 330,000. inhibition, % at 10 µM. S. cerevisiae TIM10 strain growth, BacTiter-Glo luminescence, 24 h;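 active means inhibition of 40% or more at the single tested concentration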;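 further: wild-type TIM10 isogenic control strain grown at permissive 25 °C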
# tim10-1 inh – tim10-1 yeast growth inhibition; inhibition, % at 20 µM; AID 463190; S. cerevisiae tim10-1 ts strain growth, BacTiter-Glo, 24 h; hit rate 2.2% among 330,000;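 active means inhibition of at least 40%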;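 further: mutant grown at 25 °C; 0% = DMSO wells with yeast and 100% = wells holding no yeast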
# tim10-1 conf – tim10-1 yeast growth inhibition, confirmed; shares compounds with tim10-1 inh; S. cerevisiae tim10-1 ts strain growth, BacTiter-Glo, 24 h; inhibition, % at 20 µM; hit rate 56% among 7,400; AID 463213;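 active means inhibition of yeast growth at or above a set limit in either of two repeat tests at 20 µM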;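 further: tim10-1 mutant grown at permissive 25 °C to find synthetic lethal compounds; 0% = DMSO yeast wells and 100% = medium wells without yeast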
# tim10 confirm – confirmation of TIM10 yeast growth inhibitors; inhibition, % at 10 µM; S. cerevisiae tim10 strain growth, BacTiter-Glo luminescence, 24 h; shares compounds with TIM10 inh; hit rate 63% among 4,600;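 active means inhibition of yeast growth at or above a set limit in either of two replicates at 10 µM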;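 further: this counterscreen used the strain with wild-type TIM10; 0% = yeast with DMSO and 100% = medium wells lacking yeast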
# tim23-1 confirm – confirmation of tim23-1 mutant yeast growth inhibitors; shares compounds with tim23-1 inh; hit rate 83% among 4,400; S. cerevisiae tim23-1 growth, BacTiter-Glo luminescence, 24 h; inhibition, % at 20 µM;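 active means inhibition above about 39% in either of two replicate wells at 20 µM, limit read from the data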;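 further: temperature-sensitive tim23-1 mutant grown at 25 °C; 0% = DMSO wells with yeast and 100% = medium wells without yeast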
# The depositor's hits bear a star; ? = inconclusive; / = not tested or not shown. Sampled rows, rich in hits. Any-hit rate of the full collection: about 4.6%.
SMILES,SKKanGAS inh,tim23-1 inh,NLRP3 yeast inh,PfHsp90 set2,TIM10 inh,tim10-1 inh,tim10-1 conf,tim23-1 confirm,others
O=C1CC(Sc2ncccn2)C(=O)N1c1ccccc1 (stereo not drawn),5,22,3,-5,10,20,/,/,
N/C(=N\OC(=O)CCC1CCCC1)c1ccc(Br)cc1,-6,66*,-11,-5,83*,68*,50*,61*,tim10 confirm=72*
CCN1/C(=C/c2ccc3cccc(C)c3[n+]2CC)Sc2ccccc21,52*,68*,6,-15,77*,64*,74*,72*,tim10 confirm=79*
COC(=O)c1sc(N2CCN(c3ccc(Cl)cc3)CC2)nc1N,6,8,4,-12,-15,4,/,/,
CCOc1ccc(S(=O)(=O)N2CCN=C2c2ccccc2)c(C)c1C,-1,30,6,19,-7,18,/,/,
O=C(N/N=C/c1cc(Cl)ccc1O)c1ccccc1Br,?,65*,24,-4,54*,42*,12,59*,tim10 confirm=32*
CCOC(=O)c1sc2ncnc(N3CCN(C)CC3)c2c1C,10,-4,16,10,-4,13,/,/,
Cc1nnc(Sc2nc3ccccc3o2)c2ccccc12,5,31,40,29,30,39,/,/,
N/C(=N\OC(=O)COc1ccccc1Cl)c1ccc(Cl)cc1,26,60*,34,3,54*,70*,49*,76*,tim10 confirm=43*
COc1ccc(C(=O)c2coc3c2C(=O)C(=O)c2ccccc2-3)cc1,58*,85*,25,12,94*,94*,93*,93*,tim10 confirm=97*
Cc1cccc(N2C(=O)/C(=C\c3ccc(OC(F)F)cc3)c3ccccc3C2=O)c1,-4,68*,-1,97*,34,51*,25,58*,
COc1ccc(NC(=O)Cc2c(F)cccc2Cl)cc1,-5,11,27,16,-1,-21,/,/,
COc1ccc(C(=O)NC(=S)NC(C)C)cc1Br,-13,40,15,-9,18,-4,/,/,
COc1ccc(C(=O)OCCCOC(=O)c2ccc(OC)cc2OC)c(OC)c1,-2,14,22,-4,-10,-6,/,/,
CCCN(CCC)S(=O)(=O)c1cccc(-c2csc(C)n2)c1,-2,21,-14,-17,22,6,/,/,
COCCOc1ccc(C(F)(F)F)cc1NC(=O)COC(=O)c1ccc(N2CCCC2=O)cc1,/,8,12,/,-5,8,/,/,
CCOC(=O)c1[nH]c(C)c(C(=O)OCc2ccccc2F)c1C,-1,14,14,-13,4,5,/,/,
O=c1oc2c(-c3cccc(F)c3)cc(O)cc2s1,-13,57*,20,-46,-15,52*,48*,56*,
[O-][n+]1c2c(c3c4non(O)c4ccc31)CCCC2,1,63*,27,-11,61*,70*,70*,64*,tim10 confirm=52*
O=C(Cc1c(F)cccc1Cl)Nc1nc2ccccc2s1,9,55*,29,-33,48*,43*,30*,63*,tim10 confirm=34*
CCCCNC(=O)Nc1nc2ccc(CC)cc2s1,0,28,18,/,40,35,/,/,tim10 confirm=30
CC1(S(=O)(=O)O)CC(=O)c2ccccc2C1=O (stereo not drawn),23,67*,-7,-13,32,41*,28,63*,
COc1ccc(C(=O)/C=C/C(=O)N(CC(=O)NC2CCCCC2)CC2CCCO2)c(O)c1 (stereo not drawn),-36,51*,10,4,49*,46*,56*,60*,tim10 confirm=52*
CCCN1C(=O)/C(=C/c2nc3ccccc3c(=O)[nH]2)c2ccccc21,-7,52*,11,6,42*,51*,36*,55*,tim10 confirm=16
CCN(CC)CCNc1c2c(c(C#N)c3nc4ccccc4n13)CCCC2,-1,57*,28,-36,60*,68*,56*,67*,tim10 confirm=53*
SMILES,SKKanGAS inh,tim23-1 inh,NLRP3 yeast inh,PfHsp90 set2,TIM10 inh,tim10-1 inh,tim10-1 conf,tim23-1 confirm,others
Cc1cc(C(=O)O/N=C(\N)c2ccc(C(C)(C)C)cc2)no1,4,70*,9,/,61*,47*,58*,78*,tim10 confirm=45*
COc1ccc(/C(O)=C2/C(=O)C(=O)N(c3ccccn3)C2c2ccc(OC)cc2)cc1 (stereo not drawn),-5,-3,-4,2,-17,0,/,/,
Cc1cccc(CSc2cccc3cccnc23)c1,43,51*,41,/,37,46*,40*,50*,
CCOC(=O)N1CCN(C(=O)c2ccc3nc(N4CCCCC4)sc3c2)CC1,8,24,13,-8,11,19,/,/,
O=S(=O)(NCCSCc1ccc(Cl)c(Cl)c1)c1ccc2c(c1)OCCO2,13,55*,12,-21,53*,47*,33*,49*,tim10 confirm=36*
Cc1cccc(CN2C(=O)/C(=C\c3ccc(C(=O)NCCCN4CCN(C)CC4)cc3)Oc3ccccc32)c1,11,62*,18,53,5,44*,-18,46*,
CN(C)Cc1c(C(=O)N/N=C/c2ccncc2)nnn1-c1nonc1N,4,-8,5,9,11,-2,/,/,
CCOc1cccc(CNc2ccc(O)cc2)c1OCc1ccc(Cl)cc1Cl,4,62*,5,-4,33,42*,35*,54*,
CC(/C=N/NC(=O)CSc1n[nH]c(=O)[nH]c1=O)=C\c1ccccc1,-5,1,-2,-6,-9,-1,/,/,
CCOC(=O)c1cnc2c(C(F)(F)F)cccc2c1N1CCN(C)CC1,0,7,10,0,-12,12,/,/,
CC1CC(C)CN(CC(C)(C)NS(=O)(=O)c2ccc(Cl)cc2)C1 (stereo not drawn),3,17,13,38,1,-15,/,/,
CCc1cc(=O)oc2cc(OC(C)C(=O)NCC3CCC(C(=O)O)CC3)c(Cl)cc12 (stereo not drawn),8,-17,2,-9,7,3,/,/,
CCCN(CC(=O)Nc1ccccc1C)C(=O)c1ccc2ccccc2n1,-6,12,16,-2,-7,19,/,/,
CC(Cc1ccccn1)NC(=O)CCc1nnc(C2CCCCC2)o1 (stereo not drawn),-14,6,13,-119,-9,20,/,/,
CSc1ccc(OCC(=O)Nc2ccc(N3CCOCC3)c(Cl)c2)cc1,-3,-5,32,5,3,-1,/,/,
